Data: PubChem BioAssay (EPA / NIEHS)
The source made the active and inactive calls. Rule for the calls: active = hit-call score of the fitted dose curve at least 0.9, where 1 is the maximum; inactive = score below 0.9.

Columns and labels:
[1] = ATG_E_Box_CIS: Attagene CIS-FACTORIAL HepG2 Assay for human Enhancer Box (E-box) (AID 2282936); details: HepG2 E-box cis-reporter transcription, actives raise or lower the signal
Procedure, shortened: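 HepG2 cells transiently transfected with multiplexed cis-element reporter units, dosed 24 h; reporter mRNA quantified by RT-PCR, 6-FAM labelling, HpaI digestion and capillary electrophoresis. E-box (USF1) signal fitted bidirectionally vs DMSO.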

[2] = ATG_M_61_CIS: Attagene CIS-FACTORIAL HepG2 Assay for M61 Transcription Factor (Internal Marker) (AID 2282937); details: HepG2 Attagene CIS-FACTORIAL M61 internal marker reporter; actives raise or lower the signal
Procedure, shortened: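 Transfect HepG2 with MRTUs; dose 24 h; isolate RNA; reverse-transcribe with DNase I treatment; PCR-amplify, FAM-label and cut with HpaI for 2 h at 37 C; resolve by CE. Bidirectional fitting against DMSO.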

[3] = ATG_EGR_CIS: Attagene CIS-FACTORIAL HepG2 Assay for human Early Growth Response 1 (EGR1) (AID 2282938); details: HepG2 Attagene CIS-FACTORIAL EGR reporter mRNA; actives raise or lower the signal
Procedure, shortened: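 After a 24 h treatment of transiently transfected HepG2 cells, total RNA was reverse-transcribed and reporter sequences PCR-amplified, labelled and run on capillary electrophoresis. Reporters sit under cis-regulatory promoters sensing endogenous factors.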

[4] = ATG_M_19_CIS: Attagene CIS-FACTORIAL HepG2 Assay for M19 Transcription Factor (Internal Marker) (AID 2282939); details: HepG2 Attagene CIS-FACTORIAL M19 internal marker reporter; actives raise or lower the signal
Procedure, shortened: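 Chemical-treated HepG2 (24 h) with MRTU constructs; reporter transcripts detected by fluorescent RT-PCR fragment analysis on capillary electrophoresis. Internal background marker, DMSO as baseline.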

[5] = ATG_ERE_CIS: Attagene CIS-FACTORIAL HepG2 Assay for Estrogen Response Element (ERE) (AID 2282940); details: HepG2 ERE cis-reporter, Attagene RNA transcript; actives raise or lower the signal
Procedure, shortened: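 Human liver cells (HepG2) bearing transiently transfected, promoter-regulated reporter units were exposed 24 h. Reporter mRNA induction was detected by capillary electrophoresis of labelled RT-PCR products and fitted bidirectionally to DMSO.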

[6] = ATG_Ets_CIS: Attagene CIS-FACTORIAL HepG2 Assay for human Erythroblast Transformation Specific (ETS) (AID 2282941); details: HepG2 ETS cis-reporter transcription, actives raise or lower the signal
Procedure, shortened: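 Steps: transfect HepG2 with multiple reporter units; treat compound 24 h; isolate RNA, DNase-treat, reverse-transcribe; PCR-amplify, label with 6-FAM, digest with HpaI; separate by capillary electrophoresis. Activity fitted both directions versus DMSO.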

[7] = ATG_FoxO_CIS: Attagene CIS-FACTORIAL HepG2 Assay for human Forkhead box O (FoxO) (AID 2282943); details: HepG2 Attagene cis-reporter, FoxO element, mRNA; actives raise or lower the signal
Procedure, shortened: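 Read-out: fluorescence of 6-FAM-labelled reporter cDNA fragments resolved by capillary electrophoresis. Transiently transfected HepG2 cells were dosed for 24 h; activity fitted in both directions relative to DMSO controls.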

[8] = ATG_GATA_CIS: Attagene CIS-FACTORIAL HepG2 Assay for human GATA Binding Protein (AID 2282944); details: HepG2 GATA cis-element reporter, Attagene multiplex mRNA; actives raise or lower the signal
Procedure, shortened: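 Transfected cis-reporter HepG2 cells were treated with chemicals for 24 hours. Total RNA was then converted to cDNA, amplified with reporter-specific primers and analysed by fluorescent capillary electrophoresis, using DMSO-treated wells as baseline.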

[9] = ATG_GLI_CIS: Attagene CIS-FACTORIAL HepG2 Assay for human Zinc Finger Protein GLI1 (AID 2282945); details: HepG2, Attagene cis-factorial reporter mRNA, GLI element; actives raise or lower the signal
Procedure, shortened: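 Transiently transfected HepG2 cells report endogenous transcription factor activity via cis-element-driven reporter units. After 24 h compound exposure, reporter mRNA was measured by RT-PCR with capillary electrophoresis; bidirectional fitting against DMSO baseline.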

[10] = molecular target: Hepatocyte nuclear factor 3-beta (Homo sapiens) (UniProt Q9Y261); assay: ATG_FoxA2_CIS: Attagene CIS-FACTORIAL HepG2 Assay for human Forkhead box A2 (FOXA2) (AID 2282942); details: HepG2 cis-reporter transcription factor activity, 24 h; actives raise or lower the signal
Chain of Hepatocyte nuclear factor 3-beta (Homo sapiens) (Q9Y261 whole entry, looked up): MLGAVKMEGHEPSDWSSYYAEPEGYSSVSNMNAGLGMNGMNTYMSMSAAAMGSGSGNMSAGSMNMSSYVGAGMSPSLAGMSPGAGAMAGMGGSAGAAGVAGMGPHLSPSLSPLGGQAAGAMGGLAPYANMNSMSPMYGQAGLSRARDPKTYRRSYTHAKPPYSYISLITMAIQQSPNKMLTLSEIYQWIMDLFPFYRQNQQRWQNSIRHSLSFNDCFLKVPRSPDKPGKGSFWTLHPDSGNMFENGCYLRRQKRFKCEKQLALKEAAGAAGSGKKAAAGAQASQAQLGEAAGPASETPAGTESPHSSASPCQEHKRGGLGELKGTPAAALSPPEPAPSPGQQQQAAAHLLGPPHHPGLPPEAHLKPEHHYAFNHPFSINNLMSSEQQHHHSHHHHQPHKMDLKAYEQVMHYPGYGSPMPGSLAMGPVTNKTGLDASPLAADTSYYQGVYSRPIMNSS
Procedure, shortened: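 24 h dosing of HepG2 bearing cis-reporter constructs; mRNA readout by RT-PCR/CE fluorescence; bidirectional fit, DMSO baseline.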

For `CC(C)c1ccc(C#N)cc1`, the outcome [1] was “inactive”, the outcome [2] was “inactive” and the outcome [3] was “inactive”. The outcome [4] was “inactive”, the outcome [5] was “inactive” and the outcome [6] was “inactive”. The outcome [7] was “inactive”, the outcome [8] was “inactive” and the outcome [9] was “inactive”.

In the case of `Cc1cc(O)c(Cl)c(C)c1Cl`, the outcome [1] is reported as “inactive”, the outcome [2] is reported as “inactive” and the outcome [3] is reported as “inactive”. The outcome [4] was “inactive”, the AC50 [5] was 28.3 µM (active) and the outcome [6] was “inactive”. The outcome [7] was “inactive”, the outcome [8] was “inactive” and the outcome [9] was “inactive”.

With `CC1=NC(C)OC1C` (stereo not given) the outcome [1] was “inactive”, the outcome [2] was “inactive” and the outcome [3] was “inactive”. For the same compound, the outcome [4] was “inactive”, the outcome [6] was “inactive” and the outcome [10] was “inactive”. The outcome [7] was “inactive”, the outcome [8] was “inactive” and the outcome [9] was “inactive”.

For `O=C1C(N(CO)C(=O)NCO)N(CO)C(=O)N1CO` (stereo not given), the outcome [1] was “inactive”, the outcome [2] was “inactive” and the outcome [3] was “inactive”. For the same compound, the outcome [4] was “inactive”, the outcome [6] was “inactive” and the outcome [10] was “inactive”. For the same compound, the outcome [7] was “inactive”, the outcome [8] was “inactive” and the outcome [9] was “inactive”.

For `Cc1oncc1C(=O)Nc1ccc(C(F)(F)F)cc1`, the outcome [1] was “inactive”, the outcome [2] was “inactive” and the outcome [3] was “inactive”. The outcome [4] was “inactive”, the outcome [6] was “inactive” and the outcome [10] was “inactive”. The outcome [7] was “inactive”, the outcome [8] was “inactive” and the outcome [9] was “inactive”.

With `CCCCCC/C=C/C=O` the outcome [1] was “inactive”, the outcome [2] was “inactive” and the outcome [3] was “inactive”. The outcome [4] was “inactive”, the outcome [6] was “inactive” and the outcome [10] was “inactive”. For the same compound, the outcome [7] was “inactive” and the outcome [8] was “inactive”.

In the case of `O=c1cc[nH]c(=S)[nH]1`, the outcome [1] is reported as “inactive”, the outcome [2] is reported as “inactive” and the outcome [3] is reported as “inactive”. The outcome [4] was “inactive”, the outcome [5] was “inactive” and the outcome [6] was “inactive”. For the same compound, the outcome [7] was “inactive” and the outcome [9] was “inactive”.

For `COc1cc(NC(=O)CC(C)=O)c(OC)cc1Cl`, the outcome [1] was “inactive”, the outcome [2] was “inactive” and the outcome [3] was “inactive”. The outcome [4] was “inactive”, the outcome [5] was “inactive” and the outcome [6] was “inactive”. The outcome [7] was “inactive”, the outcome [8] was “inactive” and the outcome [9] was “inactive”.

With `CC1=CC[C@H](C(C)C)C=C1` the outcome [1] was “inactive”, the outcome [2] was “inactive” and the outcome [3] was “inactive”. The outcome [4] was “inactive”, the outcome [6] was “inactive” and the outcome [10] was “inactive”. For the same compound, the outcome [7] was “inactive” and the outcome [8] was “inactive”.

In the case of `CCOC(=O)NNc1nncc2ccccc12`, the outcome [1] is reported as “inactive”, the outcome [2] is reported as “inactive” and the outcome [3] is reported as “inactive”. The outcome [4] was “inactive”, the outcome [6] was “inactive” and the outcome [10] was “inactive”. For the same compound, the outcome [7] was “inactive”, the outcome [8] was “inactive” and the outcome [9] was “inactive”.

In the case of `C=CC(=O)OCCC(=O)O`, the outcome [1] is reported as “inactive”, the outcome [2] is reported as “inactive” and the outcome [3] is reported as “inactive”. For the same compound, the outcome [4] was “inactive”, the outcome [5] was “inactive” and the outcome [6] was “inactive”. For the same compound, the outcome [7] was “inactive”, the outcome [8] was “inactive” and the outcome [9] was “inactive”.

With `C=C(C)C(=O)OCCO` the outcome [1] was “inactive”, the outcome [2] was “inactive” and the outcome [3] was “inactive”. For the same compound, the outcome [4] was “inactive”, the outcome [6] was “inactive” and the outcome [10] was “inactive”. For the same compound, the outcome [7] was “inactive”, the outcome [8] was “inactive” and the outcome [9] was “inactive”.

With `O=C(O)CC(C(=O)O)C(CC(=O)O)C(=O)O` (stereo not given) the outcome [1] was “inactive”, the outcome [2] was “inactive” and the outcome [3] was “inactive”. The outcome [4] was “inactive”, the outcome [6] was “inactive” and the outcome [10] was “inactive”. The outcome [7] was “inactive”, the outcome [8] was “inactive” and the outcome [9] was “inactive”.

In the case of `C=CCCCCCCCCC(=O)OCCCC`, the outcome [1] is reported as “inactive”, the outcome [2] is reported as “inactive” and the outcome [3] is reported as “inactive”. The outcome [4] was “inactive”, the outcome [5] was “inactive” and the outcome [6] was “inactive”. For the same compound, the outcome [7] was “inactive”, the outcome [8] was “inactive” and the outcome [9] was “inactive”.

In the case of `CC(C)C(=O)C(C)C`, the outcome [1] is reported as “inactive”, the outcome [2] is reported as “inactive” and the AC50 [3] is reported as 59.4 µM (active). The outcome [4] was “inactive”, the outcome [6] was “inactive” and the outcome [10] was “inactive”. The AC50 [7] was 65.6 µM (active) and the outcome [8] was “inactive”.

For `O=S(=O)(Oc1ccc(Cl)cc1Cl)c1ccccc1`, the outcome [1] was “inactive”, the outcome [2] was “inactive” and the outcome [3] was “inactive”. For the same compound, the outcome [4] was “inactive”, the outcome [6] was “inactive” and the outcome [10] was “inactive”. The outcome [7] was “inactive”, the outcome [8] was “inactive” and the outcome [9] was “inactive”.
